High-throughput results (PubChem BioAssay)
DAX1 inh-1 = inhibits human nuclear receptor DAX1. P51843. HEK293 Gal4-DAX1 luciferase reporter, luminescence. inhibition, % at 6.75 µM. 340,000 tested, 0.99% active. AID 504766;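 active = inhibition above the mean over all tested compounds plus 3 SD, cut at about 4.2% in these data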;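 note: 0% = DAX1-transfected cells with DMSO and 100% = empty-vector control cells with DMSO; inhibition shows as a rise in luminescence from relieved DAX1 repression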
Target sequence (P51843 207-470 limits assumed): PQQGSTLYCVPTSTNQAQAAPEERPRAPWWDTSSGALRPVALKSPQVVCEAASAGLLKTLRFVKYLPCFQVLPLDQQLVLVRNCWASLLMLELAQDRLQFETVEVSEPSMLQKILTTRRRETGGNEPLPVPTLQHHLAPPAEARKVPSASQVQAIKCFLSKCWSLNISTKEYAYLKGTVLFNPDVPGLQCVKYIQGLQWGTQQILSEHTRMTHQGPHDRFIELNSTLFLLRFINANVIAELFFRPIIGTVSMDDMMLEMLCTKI
DAX1 inh-2 = DAX1 (NR0B1) inhibition, primary screen | HEK293T StAR-luciferase reporter, SF-1/DAX-1 repression relief | inhibition, % at 6.8 µM | 370,000 tested, 1.1% active | AID 652010;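 active = inhibition above the mean over all tested compounds plus 3 SD, cut at about 3.6% in these data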;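 note: 0% = DAX-1 cells with DMSO and 100% = cells lacking DAX-1 with DMSO; higher inhibition means more luminescence from relief of DAX-1 repression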
ssDAF-12 act = S. stercoralis DAF-12 activation, primary screen; HEK293 ssDAF-12/GRIP1 lit1-tk-luc reporter, luminescence; % of 3 µM dafachronic acid response; activation, % at 6.8 µM; 370,000 tested, 1% active; AID 652126;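 active = activation above the mean over all tested compounds plus 3 SD, cut at about 0.9% in these data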;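 note: 0% = DMSO-only wells and 100% = 3 µM delta7-dafachronic acid wells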
hgDAF12 agonist = activates the H. glycines DAF-12 receptor ligand-binding domain; HEK293 GAL4-hgDAF12 UAS-luciferase reporter, agonist luminescence; normalized to butyrate control; activation, % at 6.8 µM; 370,000 tested, 1.8% active;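 active = activation above a cutoff set at the mean of all screened compounds plus 3 SD, cut at about 10% in these data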;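 note: 0% = DMSO wells and 100% = sodium butyrate wells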
AHR activator = activates the human aryl hydrocarbon receptor | P35869 | 320,000 tested, 2.5% active | AHR-responsive luciferase reporter cells, luminescence | activation, % at 5 µM; in the data active = activation above about 47%;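 note: 0% = vehicle wells and 100% = reference agonist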
hcDAF12 agonist = activators of H. contortus DAF-12 nuclear receptor; HEK293 hcDAF-12 lit1-tk-luc reporter, luminescence; 0% DMSO, 100% Δ7-dafachronic acid; activation, % at 6.8 µM; 370,000 tested, 1.4% active; AID 652067;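 active = activation above the mean of all tested compounds plus 3 SD, cut at about 5.5% in these data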;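 note: 100% = response to 3 µM Δ7-dafachronic acid high control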
The depositor's hits bear a star; . = no result given. Sampled rows, rich in hits. Any-hit rate of the full collection: about 5.7%.

SMILES	DAX1 inh-1	DAX1 inh-2	ssDAF-12 act	hgDAF12 agonist	AHR activator	hcDAF12 agonist
CCc1cc2ccc(C)cc2nc1SCC(=O)N1CCN(C(=O)c2ccco2)CC1	-1	-1	-1	-3	52*	-1
Cc1ccc(S(=O)(=O)CC(=O)N(CCCN2CCOCC2)c2nc3c(F)cccc3s2)cc1	2	4.1*	0	4	4	0
COc1ccc(/C=N/NC(=O)c2nc(-c3ccccc3)cc(-c3ccccc3)n2)cc1O	-2	-2	-1	0	52*	-4
CC(=O)c1cccc(S(=O)(=O)NC2CCCCCC2)c1	-1	0	-1	1	-1	1
Cc1cccc(NC(=O)CCc2c(C)nn(-c3ccc(N4CCOCC4)nn3)c2C)c1	-1	0	-1	3	6	1
O=S(=O)(N=C1C=CC(=NS(=O)(=O)c2ccccc2)c2ccccc21)c1ccccc1	0	-2	-1	-3	.	1
COc1ccc(NC(=O)c2cccnc2Nc2ccccc2)cc1	0	-1	-2	3	-2	0
Cc1cc2cc(C)c3nnc(SCc4ccccn4)n3c2cc1C	-1	-1	-1	-1	73*	-2
CC(CNC(=O)CCc1nnc(CCC2CCCCC2)o1)c1ccccc1 (configuration not stated)	5.6*	0	-1	4	4	0
Cc1cccc(NC(=O)c2onc3c2CCCC3)c1C	2	2	0	11*	3	2
COc1ccccc1/C=N\Nc1cn[nH]c(=O)c1Cl	-1	-1	0	-1	48*	0
CCN(C(=O)Cn1c([N+](=O)[O-])cnc1C)c1ccccc1	0	1	1.5*	-2	1	1
Cc1oc(-c2ccccc2F)nc1CS(=O)(=O)CC(=O)NCCCN1CCc2ccccc2C1	1	1	-1	0	3	5
OCC[C@H]1C[C@H](O)[C@@H](O)[C@@]2(OCc3ccccc32)O1	0	0	-2	-1	0	0
COC(=O)c1ccccc1NC(=S)NC(=O)c1ccc2c(c1)OCO2	-1	0	0	1	.	2
CCCCNC(=O)c1nc(-c2cnccn2)oc1-c1ccc(Cl)cc1	.	1	-1	-4	.	-1
COc1ccc(C(=O)Nc2ccc(Cl)cc2C(=O)N2CCOCC2)cc1	1	1	-1	-2	4	1
O=C1c2ccccc2C(=O)c2cc(NC(=O)C3CC3)ccc21	3	2	-1	7	168*	5
C/C(=N\NC(=S)Nc1cccc(C)c1)c1cc2ccccc2o1	-1	0	0	5	49*	4
CN(c1ccc(OCC(=O)NC2CCCC2)cc1)S(=O)(=O)c1cccs1	-2	-1	-1	0	2	-2
O=C(CSc1nc2ccc(Cl)cc2[nH]1)N1CCN(C(=O)c2ccco2)CC1	-1	0	-1	1	25	1
CCC/C=N/NC(=O)c1ccc(F)cc1	0	0	-1	6	4	-2
Cc1ccc(NC(=O)c2ccc([N+](=O)[O-])cc2Cl)nc1	-1	2	-1	11*	3	0
Cc1ccc(NCCC(=O)c2ccc(Cl)cc2)cc1C	0	-1	0	1	2	1
Cc1ccc(NC2CCCN(C(=O)C3CCCCC3)C2)cc1C (configuration not stated)	0	0	-1	1	60*	0
SMILES	DAX1 inh-1	DAX1 inh-2	ssDAF-12 act	hgDAF12 agonist	AHR activator	hcDAF12 agonist
COc1cc(/C=N/NC(=O)c2cc(-c3ccc4c(c3)OCO4)n[nH]2)ccc1O	-2	0	-2	6	128*	1
CS(=O)(=O)c1ccc(-c2csc(-c3cccnc3)n2)cc1	-1	0	-1	3	-3	0
S=C(NCc1ccccc1Cl)Nc1ccccc1Cl	7.4*	0	-1	5	4	-1
C=CCc1c(C)nc(-c2ccccc2)nc1N/N=C(\C)c1ccccc1	0	1	-1	5	14	-1
O=C(Nc1ccccc1)C1CCN(S(=O)(=O)c2ccc3c(c2)OCCO3)CC1	-1	-1	-1	-2	1	-1
O=C(CSc1ncccn1)NCc1cccc(Cl)c1	1	0	-1	12*	2	4
Cn1cccc1C(=O)NCCc1ccc(Cl)cc1	1	4.0*	0	5	-3	2
CC(=NCCCn1ccnc1)C1=C(O)c2ccccc2C1=O	1	2	-1	2	23	2
Cc1cc(N/N=C/c2ccc(N(C)C)cc2)c2ccccc2n1	-1	1	-1	2	49*	-1
COc1ccc(-c2sc3cc4c(cc3c2C#CCO)OCO4)cc1	-2	-1	-2	-1	77*	-2
O=C1NC(=S)CN1c1ccccc1	5.6*	0	-1	0	-2	-1
CC(=O)CCc1oc2ccc(C)cc2c1Cc1ccccc1	0	0	1.6*	5	22	6.5*
CC(C)Cc1ccc(C(C)C(N)=Nc2ccc(O)cc2)cc1 (configuration not stated)	3	0	-2	5	0	0
OCCN(CCO)c1ncnc2c1oc1ccc(Br)cc12	0	0	-1	0	72*	-1
CC(C)(C)NC(=O)Nc1ccccc1C(N)=O	2	1	-1	-2	0	0
Nc1ccc(C(=O)N/N=C/c2c[nH]c3ccccc23)cc1	1	0	-1	4	14	4
O=C(Nc1cc([N+](=O)[O-])c2[nH]c(=O)c3ccccc3c2c1)C(F)(F)F	1	3.9*	0	-3	.	2
O=C(COC(=O)CSc1ccc(F)cc1)NCCCc1ccccc1	-1	-1	1.1*	5	-2	-1
O=C(c1cc(-c2ccccc2)on1)N1CCN(Cc2ccc3c(c2)OCO3)CC1	1	-1	-1	2	1	-2
CCCCNC(=O)CCn1nc(-c2ccc(Cl)cc2)c2ccccc2c1=O	-3	-1	-1	-2	-1	-2
S=C(NCCc1ccccc1)NCCN1CCOCC1	-1	1	-2	0	1	0
COC(=O)C1=C(C)NC(=S)NC1c1ccc(-c2ccccc2C(=O)OC)o1 (configuration not stated)	0	3	-2	-3	2	-1
